Experimental data: PubChem BioAssay AID1159580 (chemical genetic matrix, 2015)
About 2,000 (36%) of roughly 5,500 compounds were called active. Another 18% or so got no clear call; they are omitted. This is one part of the list. Unmarked numbers belong to inactive results. Cut-off read from the data, not from the text of the source: active = normalized growth mostly below about 0.91 (no sharp cut-off); inconclusive = no clear call, values can overlap the other calls; inactive = mostly above about 0.92.

Test: chemical genetic growth profiling, strain panel (AID 1159580);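 note: tested at 20 µM; growth read once vehicle control cultures reached saturation at 30 °C; 1 = growth at the plate median or of vehicle wells; lower values mean less growth of the strain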
Settings: S. cerevisiae deletion strains, growth OD

Compound: N#Cc1c2ccccc2nc2ccccc12
- normalized growth (locus YAR019C, strain CDC15, stronger effect = lower value): 0.818 (active)
- normalized growth (locus YBL105C, strain PKC1, stronger effect = lower value): 0.834 (active)
- normalized growth (locus YBR135W, strain CKS1, stronger effect = lower value): 0.808 (active)
- normalized growth (locus YBR136W, strain MEC1, stronger effect = lower value): 0.827 (active)
- normalized growth (locus YBR160W, strain CDC28, stronger effect = lower value): 0.823 (active)
- normalized growth (locus YDL017W, strain CDC7, stronger effect = lower value): 0.834 (active)
- normalized growth (locus YDL028C, strain MPS1, stronger effect = lower value): 0.825 (active)
- normalized growth (locus YDL101C, strain DUN1, stronger effect = lower value): 0.832 (active)
- normalized growth (locus YDL108W, strain KIN28, stronger effect = lower value): 0.826 (active)
- normalized growth (locus YDL132W, strain cdc53, stronger effect = lower value): 0.885
- normalized growth (locus YDL214C, strain PRR2, stronger effect = lower value): 0.743
- normalized growth (locus YDR052C, strain DBF4, stronger effect = lower value): 0.829 (active)
- normalized growth (locus YDR054C, strain cdc34, stronger effect = lower value): 0.781 (active)
- normalized growth (locus YDR226W, strain ADK1, stronger effect = lower value): 0.825 (active)
- normalized growth (locus YDR477W, strain SNF1, stronger effect = lower value): 0.678 (active)
- normalized growth (locus YER123W, strain YCK3, stronger effect = lower value): 0.678
- normalized growth (locus YER133W, strain GLC7, stronger effect = lower value): 0.717 (active)
- normalized growth (locus YFL009W, strain cdc4, stronger effect = lower value): 0.813 (active)
- normalized growth (locus YFL029C, strain CAK1, stronger effect = lower value): 0.813 (active)
- normalized growth (locus YFR003C, strain YPI1, stronger effect = lower value): 0.831 (active)
- normalized growth (locus YFR019W, strain FAB1, stronger effect = lower value): 0.844
- normalized growth (locus YFR028C, strain CDC14, stronger effect = lower value): 0.832 (active)
- normalized growth (locus YGR040W, strain KSS1, stronger effect = lower value): 0.716
- normalized growth (locus YGR052W, strain FMP48, stronger effect = lower value): 0.736
- normalized growth (locus YGR092W, strain DBF2, stronger effect = lower value): 0.196 (active)
- normalized growth (locus YHR030C, strain SLT2, stronger effect = lower value): 0.693 (active)
- normalized growth (locus YHR079C, strain IRE1, stronger effect = lower value): 0.599
- normalized growth (locus YHR082C, strain KSP1, stronger effect = lower value): 0.72
- normalized growth (locus YHR205W, strain SCH9, stronger effect = lower value): 0.807
- normalized growth (locus YIL147C, strain SLN1, stronger effect = lower value): 0.822 (active)
- normalized growth (locus YJL095W, strain BCK1, stronger effect = lower value): 0.561
- normalized growth (locus YJL128C, strain PBS2, stronger effect = lower value): 0.87
- normalized growth (locus YJL157C, strain FAR1, stronger effect = lower value): 0.675 (active)
- normalized growth (locus YJR016C, strain ILV3, stronger effect = lower value): 0.816 (active)
- normalized growth (locus YJR066W, strain TOR1 (second series), stronger effect = lower value): 0.728
- normalized growth (locus YJR066W, strain TOR1, stronger effect = lower value): 0.615
- normalized growth (locus YKL048C, strain ELM1, stronger effect = lower value): 0.746 (active)
- normalized growth (locus YKL067W, strain YNK1, stronger effect = lower value): 0.744
- normalized growth (locus YKL101W, strain HSL1, stronger effect = lower value): 0.761
- normalized growth (locus YKL193C, strain SDS22, stronger effect = lower value): 0.803 (active)
- normalized growth (locus YKL203C, strain TOR2, stronger effect = lower value): 0.693 (active)
- normalized growth (locus YLR113W, strain HOG1, stronger effect = lower value): 0.638 (active)
- normalized growth (locus YLR133W, strain CKI1, stronger effect = lower value): 0.737
- normalized growth (locus YLR403W, strain SFP1, stronger effect = lower value): 0.605 (active)
- normalized growth (locus YML070W, strain DAK1, stronger effect = lower value): 0.726
- normalized growth (locus YMR001C, strain CDC5, stronger effect = lower value): 0.818 (active)
- normalized growth (locus YMR205C, strain PFK2 (second series), stronger effect = lower value): 0.761
- normalized growth (locus YMR277W, strain FCP1, stronger effect = lower value): 0.817 (active)
- normalized growth (locus YNL006W, strain LST8, stronger effect = lower value): 0.829 (active)
- normalized growth (locus YNL020C, strain ARK1, stronger effect = lower value): 0.717
- normalized growth (locus YNL161W, strain CBK1, stronger effect = lower value): 0.823 (active)
- normalized growth (locus YNL183C, strain NPR1, stronger effect = lower value): 0.584
- normalized growth (locus YNL207W, strain RIO2, stronger effect = lower value): 0.822 (active)
- normalized growth (locus YNL222W, strain SSU72, stronger effect = lower value): 0.825 (active)
- normalized growth (locus YNL307C, strain MCK1 (second series), stronger effect = lower value): 0.649
- normalized growth (locus YOL078W, strain AVO1, stronger effect = lower value): 0.803 (active)
- normalized growth (locus YOL136C, strain PFK27, stronger effect = lower value): 0.742
- normalized growth (locus YOR061W, strain CKA2, stronger effect = lower value): 0.677 (active)
- normalized growth (locus YOR119C, strain RIO1, stronger effect = lower value): 0.749
- normalized growth (locus YOR231W, strain MKK1, stronger effect = lower value): 0.587
- normalized growth (locus YOR329C, strain SCD5, stronger effect = lower value): 0.829 (active)
- normalized growth (locus YPL031C, strain PHO85, stronger effect = lower value): 0.616 (active)
- normalized growth (locus YPL153C, strain RAD53, stronger effect = lower value): 0.659 (active)
- normalized growth (locus YPL204W, strain HRR25, stronger effect = lower value): 0.693
- normalized growth (locus YPL209C, strain IPL1, stronger effect = lower value): 0.833 (active)
- normalized growth (locus YPL256C, strain CLN2, stronger effect = lower value): 0.708 (active)
- normalized growth (locus YPR025C, strain CCL1, stronger effect = lower value): 0.82 (active)
- normalized growth (locus YPR106W, strain ISR1, stronger effect = lower value): 0.862 (active)
- normalized growth (locus YPR111W, strain DBF20, stronger effect = lower value): 0.843 (active)
- normalized growth (strain NNK1, stronger effect = lower value): 0.846 (active)
- normalized growth (strain TSCII, stronger effect = lower value): 0.811 (active)
